This experiment concerns HepG2. In words: GSK_TCMDC: Percent inhibition of human HepG2 cell line. Test compounds present at 10uM. Format: functional.
The compound `Cc1cc(=O)c2cc(Oc3cccc(OC(F)(F)F)c3)ccc2[nH]1` registered an Inhibition of 9%.
The result for `CCOC(=O)c1[nH]c2cc(Cl)cc(Cl)c2c1/C=C/C(=O)Nc1ccc(-c2cnc(NC(C)=O)[nH]2)cc1` reads 45%; that for `CN1CCN(c2ccnc3ccc(NC(=O)Nc4cccc5c(-c6ccncc6)cccc45)cc23)CC1`, 7%.
Take `CC(C)c1ccc(NC(S)=NN=Cc2ccccn2)cc1`: the Inhibition stood at 47%.
Consider `O=C(c1ccc(-c2ccccn2)s1)N1CCc2cc3nccc(N4CCN5CCC[C@H]5C4)c3cc21`, for which the Inhibition is 0%.
The result for `O=C(N[C@@H](CC1CCCCC1)C(=O)NC1CCCc2ccccc21)c1ccc(O)c(-c2ccc(Cl)c(Cl)c2)c1` (stereo not given in full) reads 1%.
The result for `OCc1c(Cl)cc(Cl)cc1CNCCCNc1nc2ccccc2[nH]1` reads 0%.
Take `Cc1cccc2nc(-c3ccc(-c4cccc(CNCc5ccc(CN)cc5)c4)s3)[nH]c12.O=C(O)C(F)(F)F`: the Inhibition is recorded as 11%.
Regarding `Fc1cccc(COc2ccc(Nc3ncnc4sc(C#Cc5ncc[nH]5)cc34)cc2Cl)c1`, the Inhibition came to 55%.
The result for `Cc1ccc2c(N/N=C/c3ccccc3[N+](=O)[O-])cc(C)nc2c1` reads 13%; that for `CC(=O)O.C[C@H](NC(=O)[C@H](Cc1ccccc1)NC(=O)OC(C)(C)C)C(=O)N[C@@H](CC1CCCCC1)C(O)CN` (stereo not given in full), 0%; that for `COC(=O)c1cccc(CNCc2cccc(-c3cccc(-c4nc5cc(C(F)(F)F)ccc5[nH]4)c3)c2)c1.O=C(O)C(F)(F)F`, 7%.
The compound `Cc1ccc2c(=NN=Cc3ccc(N(C)C)cc3)cc(C)[nH]c2c1` gave an Inhibition of 0%.
The value for `COC1(C)Oc2ccc3cccc([N+](=O)[O-])c3c2C1=O` (stereo not given) was 3%.
Regarding `COc1ccc(C=CC(=O)Nc2ccc(N3CCCC3)cc2)cc1.Cl`, the Inhibition was determined as 0%.
Regarding `CCCNCc1ccc(-c2ccc(CN(CCOC)C(=O)CCCOCc3ccccc3)cc2)nc1.O=C(O)C(F)(F)F`, the Inhibition is recorded as 0%.
Compound `Nc1ncc(-c2ccccc2)cc1-c1cccc2ncccc12.O=C(O)C(F)(F)F` came in with an Inhibition of 82%.
As to `Cc1cc(OCC2CCN(c3ncc(C(=O)Nc4ccccc4)cc3Cl)CC2)ccc1F`, the Inhibition was 27%.
The compound `CC(=O)Nc1nc(C(=O)Nc2ccc(-c3cccc(-c4nc5cccc(C)c5[nH]4)c3)cc2)cs1` came in with an Inhibition of 100%.
`Cn1cc(C2CCN(CCCCNC(=O)c3sc(-c4ccc(C(F)(F)F)cc4)nc3CO)CC2)c2ccccc21` yielded an Inhibition of 46%.
The compound `COc1ccc2nccc([C@@H](O)CN3CCC(c4cc(-c5ccc(Cl)cc5)[nH]n4)CC3)c2n1` returned an Inhibition of 43%.
The result for `O=c1[nH]c2c(cc1CNC1CCCCC1)c(-c1ccc(F)cc1)nn2-c1ccccc1` reads 8%; that for `Oc1c(C(Nc2nc3ccccc3s2)c2ccccc2)ccc2cccnc12` (stereo not given), 45%.
`CCS(=O)(=O)Nc1ccc2[nH]cc(C3CCN(CCC4CCN(C(=O)/C=C/c5ccc(Cl)c(Cl)c5)CC4)CC3)c2c1`: the Inhibition is recorded as 34%.
In turn, `Cc1ccc(F)c(NC(=O)c2c(-c3c(F)cccc3Cl)noc2C)c1` registered an Inhibition of 13%.
Regarding `O=C(Nc1ccc(OC2CCN(Cc3ccccc3)CC2)c(Cl)c1)c1ccco1.O=C(O)C(F)(F)F`, the Inhibition is 8%.
`Cc1cc(NC(=O)Nc2ccc(C#N)cc2)c2ccccc2n1` had an Inhibition of 88%.
For `NC(=O)COc1c(C2CCN(CCCCNC(=O)c3ccc(-c4ccc(Cl)cc4)c(O)c3)CC2)ccc2c1CCCC2`, the Inhibition was determined as 97%.
`O=C(NC1CCN(Cc2ccccc2)CC1)c1ccc(-c2nc3cc(Cl)c(F)cc3[nH]2)cc1`: the Inhibition worked out at 13%.
Take `Cc1nc2ccc(-c3ccc(OC(F)(F)F)cc3)cc2c(O)c1C#N`: the Inhibition came out at 0%.
For the compound `Br.Cc1ccc(OCCCON2C(=N)N=C(N)NC2(C)C)cc1C`, the Inhibition was found to be 57%.
The value for `CCN(CC)c1ccc(NC(=S)NC2CCN(CCCCCNC(=O)/C=C/c3ccc(Cl)c(Cl)c3)CC2)cc1` was 16%.
Turning to `Cl.NOCCCOc1ccccc1`, the Inhibition is 20%.
As to `CCc1ccc(NC(=O)c2cccc(CN3CCCN(Cc4cccc(O)c4)CC3)c2)cc1.O=C(O)C(F)(F)F`, the Inhibition is reported as 53%.
On to `CCC(CC)N1C(=O)C(c2ccccc2)(c2ccccc2)N=C1N.O=CO`, for which the Inhibition was found to be 14%.
Compound `CCN(CC)CCN(Cc1ccc(-c2ccc(C(F)(F)F)cc2)cc1)C(=O)Cn1c(CCc2cccc(F)c2F)cc(=O)cc1-c1ccccc1` came in with an Inhibition of 33%.
In the case of `Cc1noc(C)c1-c1ccc(C(=C2CCCCCCC2)c2ccc(O)cc2)cc1`, the Inhibition is 0%.
As to `CCCC(C)Nc1nc(C)cc(N[C@@H](Cc2ccccc2)C(=O)NCc2ccc(C)cc2)n1.O=C(O)C(F)(F)F` (stereo not given in full), the Inhibition turned out to be 22%.
`O=C(/C=C/c1ccc(Cl)c(Cl)c1)NCCCCN1CCCN(C(=O)Nc2ccc(F)c(Cl)c2)CC1` gave an Inhibition of 69%.
`Cc1cc2c(cc1Cl)N(C(=O)Nc1cc(F)cc(-c3cncnc3)c1)CC2` returned an Inhibition of 0%.

The Inhibition is the share of the control response that was lost under treatment.
